Assay outcomes from PubChem BioAssay.
Sampled rows, rich in hits. Any-hit rate of the full collection: about 5.2%.
APOBEC3A inh = blocks human APOBEC3A ssDNA deamination; P31941; recombinant A3A, FAM/TAMRA ssDNA deamination fluorescence; inhibition, % at 20 µM; 0.41% of 330,000 active;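 active = at least 40% inhibition at 20 µM here, with at most 30% in a related deaminase screen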
M18AAP inhibitor = PfM18AAP enzyme inhibition; recombinant PfM18AAP, H-Glu-NHMec fluorogenic cleavage; inhibition, % at 7.35 µM; 1.2% of 290,000 active; AID 1822;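 active = inhibition above the campaign mean inhibition over all tested compounds plus 3 SD, cut at about 28% in these data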
ALR inh = blocks human ALR sulfhydryl oxidase activity; P55789; purified ALR, DTT oxidation, H2O2 HRP-luminol luminescence; inhibition, % (concentration not given with the values); 3.8% of 290,000 active; AID 485317;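 active = mean replicate inhibition above about 79%, with every replicate also reaching it, limit read from the data; inconclusive = only one of the two criteria met; inactive = mean below limit and not every replicate reaching it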
APOBEC3G inh = inhibitors of human APOBEC3G DNA deaminase; 0.28% of 330,000 active; inhibition, % at 20 µM; recombinant A3G, ssDNA deamination FAM/TAMRA fluorescence; AID 493012; Q9HC16;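 active = inhibition of at least 40% at 20 µM, with no more than 30% in the related APOBEC3A deaminase screen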
NRP1-CendR mod = alters CendR peptide binding to human NRP-1 | inhibition, % at 25 µM | FAM-RPARPAR peptide binding to NRP-1, fluorescence polarization | 0.85% of 360,000 active;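 active = inhibition or corrected inhibition above about 18%, plus a signal ratio from 0.5 to 1.5, limit read from the data, passing the limit was not always enough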
Target sequence (O14786 whole entry, looked up): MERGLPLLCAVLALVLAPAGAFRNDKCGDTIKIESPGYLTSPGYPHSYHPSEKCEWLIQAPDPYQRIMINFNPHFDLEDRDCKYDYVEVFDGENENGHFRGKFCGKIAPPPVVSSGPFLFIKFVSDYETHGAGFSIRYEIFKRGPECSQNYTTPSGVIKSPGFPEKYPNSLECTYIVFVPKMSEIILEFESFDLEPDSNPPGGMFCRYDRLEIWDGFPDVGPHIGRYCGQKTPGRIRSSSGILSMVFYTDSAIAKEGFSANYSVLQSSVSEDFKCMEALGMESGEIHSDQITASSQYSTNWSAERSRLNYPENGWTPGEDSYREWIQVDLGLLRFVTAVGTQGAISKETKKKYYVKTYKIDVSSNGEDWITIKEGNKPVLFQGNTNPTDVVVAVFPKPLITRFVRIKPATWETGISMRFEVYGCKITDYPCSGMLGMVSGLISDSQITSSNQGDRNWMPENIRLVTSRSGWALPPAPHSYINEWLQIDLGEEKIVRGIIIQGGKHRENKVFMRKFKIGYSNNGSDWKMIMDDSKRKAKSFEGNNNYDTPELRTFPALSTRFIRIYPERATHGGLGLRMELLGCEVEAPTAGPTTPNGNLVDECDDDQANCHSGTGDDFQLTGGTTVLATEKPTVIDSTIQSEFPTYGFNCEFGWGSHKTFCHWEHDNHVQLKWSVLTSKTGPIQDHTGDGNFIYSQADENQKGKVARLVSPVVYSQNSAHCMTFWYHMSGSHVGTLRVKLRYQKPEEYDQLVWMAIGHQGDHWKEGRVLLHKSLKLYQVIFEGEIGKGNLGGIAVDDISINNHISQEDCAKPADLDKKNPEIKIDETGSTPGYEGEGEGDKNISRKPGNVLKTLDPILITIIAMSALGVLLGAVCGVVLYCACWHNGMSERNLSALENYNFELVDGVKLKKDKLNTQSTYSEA
Yeast superoxide = caloric restriction mimetics inhibiting age-related superoxide in yeast | S. cerevisiae aged cells, superoxide DHE fluorescence; active compounds read low | superoxide response (% of plate mean), % at 10 µM | 0.18% of 330,000 active;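 active = superoxide response under a set limit, about three screen SD below normal, cut at about 65% in these data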;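 also: yeast aged for seven days with compound at 30 °C before DHE staining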
APOBEC3A confirm = APOBEC3A (human) deaminase inhibition, confirmed; 63% of 1,400 active; recombinant A3A, ssDNA deaminase UDG fluorescence assay; inhibition, % at 20 µM; shares compounds with APOBEC3A inh; AID 493151;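 active = inhibition reaching a set limit, 80% of the first screen's cutoff, at 20 µM in any replicate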
UDG ctr A3A = UDG inhibition in APOBEC3A counter-screen. shares compounds with APOBEC3A inh. UDG counterscreen, FAM/TAMRA uracil oligo fluorescence. inhibition, % at 20 µM. 1,000 tested, under 10 active; call rule not given here
APOBEC3G confirm = APOBEC3G (human) deaminase inhibition, confirmed; recombinant A3G ssDNA deaminase, UDG/FAM-TAMRA fluorescence; 72% of 890 active; shares compounds with APOBEC3G inh; AID 493152; inhibition, % at 20 µM;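 active = inhibition reaching a set limit in any replicate at 20 µM, the limit being 80% of the first screen's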
A number is an active result.

For CCC(CO)(C(=O)OC1C[N+]2(C)CCC1CC2)c1ccccc1 (stereo unspecified) the results were APOBEC3A inh 56, M18AAP inhibitor inactive, ALR inh inactive, APOBEC3G inh inactive, NRP1-CendR mod inactive, Yeast superoxide inactive, APOBEC3A confirm 70 and UDG ctr A3A inactive.
`O=c1[nH]c(=O)n(CCC2=CCCCC2)c(O)c1/C=N/N1CCOCC1` gave APOBEC3A inh inactive, M18AAP inhibitor inactive, ALR inh inactive, APOBEC3G inh inactive, NRP1-CendR mod inactive and Yeast superoxide inactive.
For Cc1cc(O)c(CN2CCN(c3ccccc3)CC2)cc1C the results were APOBEC3A inh inactive, M18AAP inhibitor inactive, APOBEC3G inh inactive, NRP1-CendR mod inactive and Yeast superoxide inactive.
For CCC(C)n1c(O)c(/C=N/Nc2ccccc2)c(=O)[nH]c1=S (stereo unspecified) the results were APOBEC3A inh inactive, M18AAP inhibitor inactive, ALR inh 100, APOBEC3G inh 49, NRP1-CendR mod inactive, Yeast superoxide inactive and APOBEC3G confirm inactive.
Cc1ccc2c(c1Cl)NC(C(=O)O)C1CC(Sc3ccccc3[N+](=O)[O-])C(Cl)C21 (stereo unspecified) was read as APOBEC3A inh 41, M18AAP inhibitor inactive, ALR inh inconclusive, APOBEC3G inh inactive, NRP1-CendR mod inactive, Yeast superoxide inactive and APOBEC3A confirm inactive.
`O=C1NC(=O)C(=Cc2ccc(-c3ccccc3[N+](=O)[O-])o2)C(=O)N1` gave APOBEC3A inh inactive, M18AAP inhibitor inactive, APOBEC3G inh inactive, NRP1-CendR mod inactive and Yeast superoxide inactive.
For CC(=O)NN1C(=O)c2ccccc2NC1c1cccnc1 (stereo unspecified) the results were APOBEC3A inh inactive, M18AAP inhibitor inactive, ALR inh inactive, APOBEC3G inh 54, NRP1-CendR mod inactive, Yeast superoxide inactive and APOBEC3G confirm inactive.
`NS(=O)(=O)c1ccc(-c2ccc(C=C3C(=O)NC(=S)NC3=O)o2)cc1` gave APOBEC3A inh inactive, M18AAP inhibitor inactive, ALR inh inactive, APOBEC3G inh 48, Yeast superoxide inactive and APOBEC3G confirm 47.
C[N+]1(C)CCN(c2ccccc2)CC1 was read as APOBEC3A inh 73, M18AAP inhibitor inactive, ALR inh inactive, APOBEC3G inh inactive, NRP1-CendR mod inactive, Yeast superoxide inactive, APOBEC3A confirm 78 and UDG ctr A3A inactive.
COc1cc2c(cc1OC)-c1c(OC)c(OC)cc3c1[C@H](C2)[N+](C)(C)CC3 was read as APOBEC3A inh 83, M18AAP inhibitor inactive, ALR inh inactive, APOBEC3G inh inactive, NRP1-CendR mod inactive, Yeast superoxide inactive, APOBEC3A confirm 71 and UDG ctr A3A inactive.
For O=C(O)c1cccc2c1NC(c1cccc([N+](=O)[O-])c1)C1CC(Sc3ccccc3[N+](=O)[O-])C(Cl)C21 (stereo unspecified) the results were APOBEC3A inh inactive, M18AAP inhibitor inactive, APOBEC3G inh inactive and NRP1-CendR mod inactive.
`C=CCn1c(O)c(/C(CC)=N/NC(=S)Nc2ccccc2)c(=O)[nH]c1=O` gave APOBEC3A inh inactive, M18AAP inhibitor inactive, APOBEC3G inh inactive, NRP1-CendR mod inactive and Yeast superoxide inactive.
CCC12CN3CC(CC)(CN(C1)C3c1cccnc1)C2=O (stereo unspecified) was read as APOBEC3A inh inactive, M18AAP inhibitor inactive, ALR inh inactive, APOBEC3G inh inactive, NRP1-CendR mod inactive and Yeast superoxide inactive.
Cc1cc(OCCCC(=O)NCc2cccs2)ccc1Cl was read as APOBEC3A inh inactive, M18AAP inhibitor inactive, ALR inh inactive, APOBEC3G inh inactive, NRP1-CendR mod inactive and Yeast superoxide inactive.
